# The source made the active and inactive calls. Rule for the calls: active = hit-call score of the fitted dose curve at least 0.9, where 1 is the maximum; inactive = score below 0.9.
# Legend:
# [1] = read-out: growth arrest and DNA damage 45 (GADD45A), GADD45A (gene 1647); assay: LTEA_HepaRG_GADD45A: Life Technologies and Expression Analysis (LTEA) Assay for growth arrest and DNA damage 45 (GADD45A) using HepaRG (AID 2283458); conditions: mRNA level, 48 h; actives raise or lower the signal
# Procedure, shortened: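 Differentiated HepaRG cells exposed 48 h in serum-free induction medium to 8 concentrations, top 100 uM in half-log steps, 0.5% DMSO. GADD45A mRNA quantified by qRT-PCR, normalized to ACTB, GAPDH and POLR2A; bidirectional fit versus DMSO.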
# [2] = read-out: Forkhead box O3 (FOXO3), FOXO3 (gene 2309); assay: LTEA_HepaRG_FOXO3: Life Technologies and Expression Analysis (LTEA) Assay for Forkhead box O3 (FOXO3) using HepaRG (AID 2283459); conditions: mRNA level, 48 h; actives raise or lower the signal
# Procedure, shortened: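 Differentiated human HepaRG cells in serum-free induction medium were exposed in duplicate for 48 h to eight half-log concentrations up to 100 uM in 0.5% DMSO. FOXO3 mRNA was quantified by qRT-PCR, normalized to ACTB, GAPDH and POLR2A, with bidirectional fitting versus DMSO.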
# [3] = read-out: ABC Transporter (ABCB1), ABCB1 (gene 5243); assay: LTEA_HepaRG_ABCB1: Life Technologies and Expression Analysis (LTEA) Assay for ABC Transporter (ABCB1) using HepaRG (AID 2283460); conditions: mRNA level, 48 h; actives raise or lower the signal
# Procedure, shortened: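 Differentiated human HepaRG cells, plated 48 h then switched to serum-free induction medium, were exposed in duplicate to eight half-log concentrations up to 100 uM in 0.5% DMSO for 48 h. ABCB1 mRNA was measured by TaqMan qRT-PCR, normalized to ACTB/GAPDH/POLR2A.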
# [4] = read-out: ABC Transporter (ABCC3), ABCC3 (gene 8714); assay: LTEA_HepaRG_ABCC3: Life Technologies and Expression Analysis (LTEA) Assay for ABC Transporter (ABCC3) using HepaRG (AID 2283462); conditions: mRNA level, 48 h; actives raise or lower the signal
# Procedure, shortened: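 Human HepaRG, 48 h dosing, 8-pt half-log series from 100 uM, 0.5% DMSO vehicle, duplicates. ABCC3 mRNA by TaqMan qRT-PCR, housekeeping-normalized; bidirectional curve fit vs DMSO.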
# [5] = read-out: ABC Transporter (ABCC2), ABCC2 (gene 1244); assay: LTEA_HepaRG_ABCC2: Life Technologies and Expression Analysis (LTEA) Assay for ABC Transporter (ABCC2) using HepaRG (AID 2283464); conditions: mRNA level, 48 h; actives raise or lower the signal
# Procedure, shortened: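 HepaRG, 48 h post-plating; serum-free induction medium; cpd 8-pt, 100 uM top, half-log, 0.5% DMSO, duplicate, 48 h. Readout: ABCC2 mRNA by qRT-PCR, norm. ACTB/GAPDH/POLR2A. Bidirectional fit vs DMSO baseline.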
# [6] = read-out: Broad substrate specificity ATP-binding cassette transporter ABCG2 (Homo sapiens) (UniProt Q9UNQ0); assay: LTEA_HepaRG_ABCG2: Life Technologies and Expression Analysis (LTEA) Assay for ABC Transporter (ABCG2) using HepaRG (AID 2283465); conditions: mRNA level, 48 h; actives raise or lower the signal
# Procedure, shortened: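 Differentiated HepaRG cells in serum-free induction medium were exposed for 48 h, in duplicate, to eight half-log concentrations up to 100 uM in 0.5% DMSO. ABCG2 mRNA was measured by TaqMan qRT-PCR, normalized to ACTB, GAPDH and POLR2A, and fitted bidirectionally versus DMSO.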
# [7] = read-out: ATP-citrate lyase (ACLY), ACLY (gene 47); assay: LTEA_HepaRG_ACLY: Life Technologies and Expression Analysis (LTEA) Assay for ATP-citrate lyase (ACLY) using HepaRG (AID 2283466); conditions: mRNA level, 48 h; actives raise or lower the signal
# Procedure, shortened: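 Differentiated human HepaRG cells in serum-free induction medium exposed 48 h, in duplicate, to eight half-log concentrations from 100 uM top in 0.5% DMSO; ACLY mRNA measured by qRT-PCR, normalized to ACTB, GAPDH, POLR2A, fitted bidirectionally versus DMSO.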
# [8] = read-out: Peroxisomal acyl-coenzyme A oxidase 1 (ACOX1) gene, ACOX1 (gene 51); assay: LTEA_HepaRG_ACOX1: Life Technologies and Expression Analysis (LTEA) Assay for Peroxisomal acyl-coenzyme A oxidase 1 (ACOX1) gene using HepaRG (AID 2283467); conditions: mRNA level, 48 h; actives raise or lower the signal
# Procedure, shortened: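 Differentiated human HepaRG cells were exposed in duplicate for 48 h in serum-free induction medium to eight half-log concentrations up to 100 uM in 0.5% DMSO. ACOX1 mRNA was then quantified by TaqMan qRT-PCR, normalized to ACTB, GAPDH and POLR2A.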
# [9] = read-out: Alkaline Phosphatase, Placental (ALPP) gene, ALPP (gene 250); assay: LTEA_HepaRG_ALPP: Life Technologies and Expression Analysis (LTEA) Assay for Alkaline Phosphatase, Placental (ALPP) gene using HepaRG (AID 2283468); conditions: mRNA level, 48 h; actives raise or lower the signal
# Procedure, shortened: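 HepaRG, 48 h plating then 48 h dosing, serum-free induction medium, 0.5% DMSO. 8 conc, half-log, max 100 uM, duplicates. Endpoint: ALPP transcript by qRT-PCR, housekeeping-normalized; gain or loss fitted vs DMSO.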
# [10] = read-out: Bcl-2 (BAD) gene, BAD (gene 572); assay: LTEA_HepaRG_BAD: Life Technologies and Expression Analysis (LTEA) Assay for Bcl-2 (BAD) gene using HepaRG (AID 2283469); conditions: mRNA level, 48 h; actives raise or lower the signal
# Procedure, shortened: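 Differentiated human HepaRG cells in serum-free induction medium were exposed in duplicate for 48 h to eight concentrations (top 100 uM, half-log steps, 0.5% DMSO). BAD mRNA was quantified by qRT-PCR normalised to ACTB, GAPDH and POLR2A, with bidirectional fitting versus DMSO.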
# [11] = read-out: Bcl-2 (BAX) gene, BAX (gene 581); assay: LTEA_HepaRG_BAX: Life Technologies and Expression Analysis (LTEA) Assay for Bcl-2 (BAX) gene using HepaRG (AID 2283470); conditions: mRNA level, 48 h; actives raise or lower the signal
# Procedure, shortened: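 Differentiated HepaRG cells exposed 48 h in serum-free induction medium, eight half-log concentrations from 100 uM, in duplicate, 0.5% DMSO vehicle. BAX mRNA by TaqMan qRT-PCR, normalised to ACTB, GAPDH and POLR2A.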
# [12] = read-out: Alpha-fetoprotein (AFP) gene, AFP (gene 174); assay: LTEA_HepaRG_AFP: Life Technologies and Expression Analysis (LTEA) Assay for Alpha-fetoprotein (AFP) gene using HepaRG (AID 2283472); conditions: mRNA level, 48 h; actives raise or lower the signal
# Procedure, shortened: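 Differentiated human HepaRG cells exposed 48 h in serum-free induction medium, 8-point half-log series from 100 uM in 0.5% DMSO, duplicate. AFP mRNA by qRT-PCR, normalized to ACTB, GAPDH, POLR2A; bidirectional fit vs DMSO.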
# BCL2L11 (gene 10018) = assay: LTEA_HepaRG_BCL2L11: Life Technologies and Expression Analysis (LTEA) Assay for Bcl-2 (BCL2L11) gene using HepaRG (AID 2283473); conditions: mRNA level, 48 h; actives raise or lower the signal
# Procedure, shortened: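 Read-out is BCL2L11 transcript level by qRT-PCR, normalized to three housekeeping genes and fitted bidirectionally against 0.5% DMSO vehicle. HepaRG cells received chemicals for 48 h in serum-free induction medium, 100 uM down in half-log dilutions.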
# [13] = read-out: Apolipoprotein A-V (APOA5) gene, APOA5 (gene 116519); assay: LTEA_HepaRG_APOA5: Life Technologies and Expression Analysis (LTEA) Assay for Apolipoprotein A-V (APOA5) gene using HepaRG (AID 2283474); conditions: mRNA level, 48 h; actives raise or lower the signal
# Procedure, shortened: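 Readout is APOA5 transcript level by qRT-PCR on Fluidigm dynamic arrays, normalized to three housekeeping genes. HepaRG cultures received chemicals for 48 h at up to 100 uM (half-log steps, 0.5% DMSO), with gain or loss scored relative to DMSO.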
# [14] = read-out: Apoptosis regulator Bcl-2 (Homo sapiens) (UniProt P10415); assay: LTEA_HepaRG_BCL2: Life Technologies and Expression Analysis (LTEA) Assay for Bcl-2 gene using HepaRG (AID 2283475); conditions: mRNA level, 48 h; actives raise or lower the signal
# Procedure, shortened: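 Differentiated human HepaRG cells in serum-free induction medium exposed 48 h, in duplicate, to 8-point half-log series from 100 uM in 0.5% DMSO. BCL2 mRNA by qRT-PCR (TaqMan/Fluidigm), normalized to ACTB, GAPDH, POLR2A; bidirectional fit against DMSO.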
# [15] = read-out: Bcl-2 (BID) gene, BID (gene 637); assay: LTEA_HepaRG_BID: Life Technologies and Expression Analysis (LTEA) Assay for Bcl-2 (BID) gene using HepaRG (AID 2283476); conditions: mRNA level, 48 h; actives raise or lower the signal
# Procedure, shortened: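 Gene expression by qRT-PCR in HepaRG cells after 48 h exposure, duplicate wells, eight half-log concentrations topping at 100 uM in 0.5% DMSO. Normalized to ACTB, GAPDH, POLR2A; bidirectional fitting relative to DMSO.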
# [16] = CEETOX_H295R_TESTO: CeeTox H295R High-throughput Steroidogenesis Assay for Testosterone (TESTO) (AID 2283457); conditions: actives raise or lower the signal
# Procedure, shortened: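 H295R, passage ≤10, 48 h dosing; media extracted with MTBE → HPLC-MS/MS for testosterone; 7-pt standard curve sets LLOQ/ULOQ; bidirectional fit vs DMSO; MTT viability same wells.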
# [17] = read-out: ABC Transporter (ABCB11), ABCB11 (gene 8647); assay: LTEA_HepaRG_ABCB11: Life Technologies and Expression Analysis (LTEA) Assay for ABC Transporter (ABCB11) using HepaRG (AID 2283463); conditions: mRNA level, 48 h; actives raise or lower the signal
# Procedure, shortened: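 Differentiated human HepaRG cells were exposed for 48 h in serum-free induction medium to eight half-log concentrations up to 100 uM in 0.5% DMSO. ABCB11 mRNA was quantified by qRT-PCR, normalized to ACTB, GAPDH and POLR2A, and fitted bidirectionally versus DMSO.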
# Sequence of Broad substrate specificity ATP-binding cassette transporter ABCG2 (Homo sapiens) (Q9UNQ0 whole entry, looked up): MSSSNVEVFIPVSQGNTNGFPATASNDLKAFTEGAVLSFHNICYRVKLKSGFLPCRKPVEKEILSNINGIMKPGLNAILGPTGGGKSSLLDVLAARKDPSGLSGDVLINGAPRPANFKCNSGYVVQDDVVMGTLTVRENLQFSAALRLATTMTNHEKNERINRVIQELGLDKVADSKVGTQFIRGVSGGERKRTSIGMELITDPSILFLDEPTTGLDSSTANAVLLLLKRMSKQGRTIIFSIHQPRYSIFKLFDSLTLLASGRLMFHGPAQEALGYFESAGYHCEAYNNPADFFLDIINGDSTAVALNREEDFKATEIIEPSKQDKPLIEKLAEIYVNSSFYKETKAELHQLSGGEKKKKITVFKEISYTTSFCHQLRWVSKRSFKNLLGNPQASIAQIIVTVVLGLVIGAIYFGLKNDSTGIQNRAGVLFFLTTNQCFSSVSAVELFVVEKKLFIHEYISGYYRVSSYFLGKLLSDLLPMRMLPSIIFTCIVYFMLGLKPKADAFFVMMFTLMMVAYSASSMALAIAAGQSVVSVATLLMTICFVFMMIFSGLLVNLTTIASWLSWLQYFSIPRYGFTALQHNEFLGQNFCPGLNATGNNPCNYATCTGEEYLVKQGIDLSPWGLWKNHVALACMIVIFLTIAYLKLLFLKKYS
# Sequence of Apoptosis regulator Bcl-2 (Homo sapiens) (P10415 whole entry, looked up): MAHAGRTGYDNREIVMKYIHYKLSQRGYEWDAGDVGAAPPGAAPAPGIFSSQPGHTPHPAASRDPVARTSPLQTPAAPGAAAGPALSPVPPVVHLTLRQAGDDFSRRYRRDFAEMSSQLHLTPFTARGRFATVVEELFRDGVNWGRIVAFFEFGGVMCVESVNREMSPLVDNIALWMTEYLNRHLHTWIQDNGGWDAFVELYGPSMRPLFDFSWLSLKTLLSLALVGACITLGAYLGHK
structure (smiles),measurement,setting,value
c1nc[nH]n1,outcome,[1],inactive
same,outcome,[2],inactive
same,outcome,[3],inactive
same,outcome,[4],inactive
same,outcome,[5],inactive
same,outcome,[6],inactive
same,outcome,[7],inactive
same,outcome,[8],inactive
same,AC50,[9],109 nM (active)
same,AC50,[10],105 nM (active)
same,outcome,[11],inactive
same,outcome,[12],inactive
same,outcome,BCL2L11 (gene 10018),inactive
same,AC50,[13],112 nM (active)
same,outcome,[14],inactive
same,AC50,[15],89.7 nM (active)
COP(N)(=S)OC,outcome,[16],inactive
OCC1CO1 (stereo not drawn),outcome,[1],inactive
same,outcome,[2],inactive
same,outcome,[3],inactive
same,outcome,[4],inactive
same,outcome,[5],inactive
same,outcome,[6],inactive
same,outcome,[7],inactive
same,outcome,[8],inactive
same,outcome,[9],inactive
same,outcome,[10],inactive
same,outcome,[11],inactive
same,outcome,[12],inactive
same,outcome,BCL2L11 (gene 10018),inactive
same,outcome,[13],inactive
same,outcome,[15],inactive
CSC(C)(C)C=NO,outcome,[1],inactive
same,outcome,[2],inactive
same,outcome,[3],inactive
same,outcome,[4],inactive
same,outcome,[17],inactive
same,outcome,[5],inactive
same,outcome,[6],inactive
same,outcome,[7],inactive
same,outcome,[8],inactive
same,outcome,[9],inactive
same,outcome,[10],inactive
same,outcome,[11],inactive
same,outcome,[12],inactive
same,outcome,BCL2L11 (gene 10018),inactive
same,outcome,[13],inactive
same,outcome,[15],inactive
COCCOCCO,outcome,[1],inactive
same,outcome,[2],inactive
same,outcome,[3],inactive
same,outcome,[4],inactive
same,outcome,[5],inactive
same,outcome,[6],inactive
same,outcome,[7],inactive
same,outcome,[8],inactive
same,outcome,[9],inactive
same,outcome,[10],inactive
same,outcome,[11],inactive
same,outcome,[12],inactive
same,outcome,BCL2L11 (gene 10018),inactive
same,outcome,[13],inactive
same,outcome,[15],inactive
CCN(CC)c1ccccc1,outcome,[1],inactive
same,outcome,[2],inactive
same,outcome,[3],inactive
same,outcome,[4],inactive
same,outcome,[5],inactive
same,outcome,[6],inactive
same,outcome,[7],inactive
same,outcome,[8],inactive
same,outcome,[9],inactive
same,outcome,[10],inactive
same,outcome,[11],inactive
same,outcome,[12],inactive
same,outcome,BCL2L11 (gene 10018),inactive
same,outcome,[13],inactive
same,outcome,[15],inactive
CCOS(=O)(=O)OCC,outcome,[1],inactive
same,outcome,[2],inactive
same,outcome,[3],inactive
same,outcome,[4],inactive
same,outcome,[5],inactive
same,outcome,[6],inactive
same,outcome,[7],inactive
same,outcome,[8],inactive
same,outcome,[9],inactive
same,outcome,[10],inactive
same,outcome,[11],inactive
same,outcome,[12],inactive
same,outcome,BCL2L11 (gene 10018),inactive
same,outcome,[13],inactive
same,outcome,[15],inactive

# — PubChem BioAssay (EPA / NIEHS)
